Assay results as given in publication PMC7862700, “An all-to-all approach to the identification of sequence-specific readers for epigenetic DNA modifications on cytosine”.

Columns and labels:
Experiment in all cases: DAPPL (digital affinity profiling via proximity ligation, sequencing); 10 mM Tris-HCl pH 7.5, 50 mM NaCl, 1 mM DTT, 4% glycerol, room temperature, 30 min; GST-TFs on glutathione beads, 16-mer random dsDNA library, 0.1% formaldehyde crosslink after washing; high values mean tight binding
Settings in all cases: protein: recombinant; tags: N-terminal GST; dsDNA, one strand shown
[1] = biological target: T1, FLI1 (Homo sapiens, UniProt Q01543 1-452)
T1 sequence: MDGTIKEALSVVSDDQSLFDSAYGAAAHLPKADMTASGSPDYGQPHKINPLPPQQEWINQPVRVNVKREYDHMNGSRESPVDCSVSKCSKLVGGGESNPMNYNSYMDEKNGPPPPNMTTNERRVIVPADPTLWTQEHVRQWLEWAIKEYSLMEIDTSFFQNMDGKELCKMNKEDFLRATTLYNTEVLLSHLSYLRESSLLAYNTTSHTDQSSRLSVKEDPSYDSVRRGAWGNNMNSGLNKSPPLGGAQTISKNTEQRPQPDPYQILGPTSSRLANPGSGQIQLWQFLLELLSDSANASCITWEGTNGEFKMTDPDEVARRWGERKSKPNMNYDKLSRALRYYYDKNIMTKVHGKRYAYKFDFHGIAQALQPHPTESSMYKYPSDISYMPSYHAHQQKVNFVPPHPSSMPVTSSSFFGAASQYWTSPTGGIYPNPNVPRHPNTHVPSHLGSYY
How it was run: (§1)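 Pools were built from human transcription factors expressed in yeast as GST fusions, captured on glutathione beads and DNA-barcoded, along with a tag-only sample. Incubation with 200 nmole of a 16-mer random double-stranded DNA library lasted 30 min at room temperature in Tris/NaCl/DTT/glycerol buffer, and was followed by washing, 0.1% formaldehyde crosslinking, proximity ligation, PCR amplification and Illumina NextSeq500 sequencing. Binding signal is the quotient of each hexamer's read frequency for a factor and its frequency for the tag-only sample.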

[2] = biological target: T2, ELK1 (Homo sapiens, UniProt P19419 1-428)
T2 sequence: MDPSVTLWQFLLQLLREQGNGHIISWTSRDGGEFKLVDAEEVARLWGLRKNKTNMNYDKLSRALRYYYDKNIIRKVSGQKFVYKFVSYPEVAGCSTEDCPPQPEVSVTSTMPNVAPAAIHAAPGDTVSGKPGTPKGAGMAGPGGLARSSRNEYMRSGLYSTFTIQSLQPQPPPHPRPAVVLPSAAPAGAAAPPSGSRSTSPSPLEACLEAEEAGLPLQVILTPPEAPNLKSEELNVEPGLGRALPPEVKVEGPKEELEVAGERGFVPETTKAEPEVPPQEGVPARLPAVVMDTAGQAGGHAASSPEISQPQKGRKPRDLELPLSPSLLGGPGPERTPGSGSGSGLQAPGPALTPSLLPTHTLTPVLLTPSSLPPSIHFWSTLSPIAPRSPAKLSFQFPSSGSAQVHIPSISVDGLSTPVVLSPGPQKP
How it was run: as §1

[3] = biological target: T3, GABPA (Homo sapiens, UniProt Q06546 1-454)
T3 sequence: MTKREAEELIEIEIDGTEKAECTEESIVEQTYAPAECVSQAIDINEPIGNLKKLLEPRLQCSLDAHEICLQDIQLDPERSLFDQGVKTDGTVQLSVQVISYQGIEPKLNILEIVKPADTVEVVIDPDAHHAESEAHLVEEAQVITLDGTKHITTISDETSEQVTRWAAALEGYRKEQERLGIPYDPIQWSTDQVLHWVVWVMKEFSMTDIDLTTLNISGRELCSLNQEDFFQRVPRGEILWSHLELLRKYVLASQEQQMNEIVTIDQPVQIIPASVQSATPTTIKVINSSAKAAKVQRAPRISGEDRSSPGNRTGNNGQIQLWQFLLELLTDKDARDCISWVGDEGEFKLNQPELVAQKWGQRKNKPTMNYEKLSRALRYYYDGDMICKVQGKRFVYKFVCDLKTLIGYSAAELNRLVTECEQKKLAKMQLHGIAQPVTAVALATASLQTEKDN
How it was run: as §1

[4] = biological target: T4, ERG (Homo sapiens, UniProt P11308 1-479)
T4 sequence: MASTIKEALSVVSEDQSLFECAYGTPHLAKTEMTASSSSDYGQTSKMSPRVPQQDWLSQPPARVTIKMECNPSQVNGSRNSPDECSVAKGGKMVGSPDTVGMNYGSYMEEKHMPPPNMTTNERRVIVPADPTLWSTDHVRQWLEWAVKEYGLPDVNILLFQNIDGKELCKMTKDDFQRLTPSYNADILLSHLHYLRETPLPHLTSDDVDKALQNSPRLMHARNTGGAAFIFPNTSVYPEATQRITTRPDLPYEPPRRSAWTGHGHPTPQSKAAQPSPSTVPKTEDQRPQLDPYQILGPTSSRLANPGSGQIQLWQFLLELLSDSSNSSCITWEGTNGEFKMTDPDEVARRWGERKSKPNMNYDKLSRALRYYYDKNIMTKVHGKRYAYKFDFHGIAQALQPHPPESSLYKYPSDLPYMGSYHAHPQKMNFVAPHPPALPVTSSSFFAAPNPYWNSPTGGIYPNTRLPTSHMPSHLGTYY
How it was run: as §1

[5] = biological target: ELF1 (Homo sapiens, UniProt P32519 1-619)
Chain of ELF1 (P32519 whole entry): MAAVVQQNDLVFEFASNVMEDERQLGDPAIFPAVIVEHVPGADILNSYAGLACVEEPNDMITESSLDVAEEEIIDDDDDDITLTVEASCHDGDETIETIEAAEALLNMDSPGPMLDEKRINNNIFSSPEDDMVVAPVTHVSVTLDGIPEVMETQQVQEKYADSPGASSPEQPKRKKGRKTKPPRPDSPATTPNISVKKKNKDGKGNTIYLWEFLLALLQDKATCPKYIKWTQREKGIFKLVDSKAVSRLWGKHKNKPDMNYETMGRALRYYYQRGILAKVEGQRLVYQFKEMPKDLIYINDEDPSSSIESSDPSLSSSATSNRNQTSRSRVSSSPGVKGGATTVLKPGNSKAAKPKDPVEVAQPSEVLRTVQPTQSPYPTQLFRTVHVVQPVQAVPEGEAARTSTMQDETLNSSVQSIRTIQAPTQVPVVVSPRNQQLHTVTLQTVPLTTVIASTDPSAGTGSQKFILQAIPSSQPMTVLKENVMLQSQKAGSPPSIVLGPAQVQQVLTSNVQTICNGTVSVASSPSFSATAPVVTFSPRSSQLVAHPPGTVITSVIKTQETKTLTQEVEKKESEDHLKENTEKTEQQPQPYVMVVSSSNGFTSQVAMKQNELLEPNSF
How it was run: as §1

[6] = biological target: T5, EHF (Homo sapiens, UniProt Q9NZC4 1-300)
T5 sequence: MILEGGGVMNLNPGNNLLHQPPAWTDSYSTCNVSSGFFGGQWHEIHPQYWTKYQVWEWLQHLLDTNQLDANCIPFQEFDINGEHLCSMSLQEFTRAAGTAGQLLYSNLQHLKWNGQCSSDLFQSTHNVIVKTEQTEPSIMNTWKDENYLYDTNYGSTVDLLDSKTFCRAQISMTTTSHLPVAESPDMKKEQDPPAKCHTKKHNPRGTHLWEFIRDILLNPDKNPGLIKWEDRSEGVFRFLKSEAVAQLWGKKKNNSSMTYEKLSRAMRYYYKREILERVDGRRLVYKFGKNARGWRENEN
How it was run: as §1

[7] = biological target: SPI1 (Homo sapiens, UniProt P17947 1-270)
How it was run: as §1

[8] = biological target: SPIB (Homo sapiens, UniProt Q01892 1-262)
Chain of SPIB (Q01892 whole entry): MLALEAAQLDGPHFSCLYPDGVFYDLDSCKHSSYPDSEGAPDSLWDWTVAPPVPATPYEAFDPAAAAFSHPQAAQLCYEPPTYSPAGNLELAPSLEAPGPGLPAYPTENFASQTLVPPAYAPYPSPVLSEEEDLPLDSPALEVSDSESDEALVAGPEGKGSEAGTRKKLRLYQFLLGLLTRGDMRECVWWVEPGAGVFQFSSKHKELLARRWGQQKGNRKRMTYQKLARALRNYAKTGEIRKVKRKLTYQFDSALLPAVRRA
How it was run: as §1

[9] = biological target: T6, ELK3 (Homo sapiens, UniProt P41970 1-407)
T6 sequence: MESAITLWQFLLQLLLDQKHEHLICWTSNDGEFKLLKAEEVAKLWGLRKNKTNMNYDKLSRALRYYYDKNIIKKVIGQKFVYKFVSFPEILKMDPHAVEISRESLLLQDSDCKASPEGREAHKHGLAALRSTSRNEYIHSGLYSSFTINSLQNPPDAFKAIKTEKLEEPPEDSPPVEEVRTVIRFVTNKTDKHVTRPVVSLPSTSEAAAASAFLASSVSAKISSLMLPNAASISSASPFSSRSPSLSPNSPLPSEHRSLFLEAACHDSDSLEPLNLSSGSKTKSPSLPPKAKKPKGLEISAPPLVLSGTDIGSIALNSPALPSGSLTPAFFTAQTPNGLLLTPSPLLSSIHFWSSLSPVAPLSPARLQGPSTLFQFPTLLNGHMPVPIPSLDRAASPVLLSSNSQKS
How it was run: as §1

| Sequence | binding signal [1] | binding signal [2] | binding signal [3] | binding signal [4] | binding signal [5] | binding signal [6] | binding signal [7] | binding signal [8] | binding signal [9] |
| --- | --- | --- | --- | --- | --- | --- | --- | --- | --- |
| GCCCCT | 1.22 fold enrichment (6-mer frequency, TF over GST control) | 1.2 fold enrichment (6-mer frequency, TF over GST control) | 1.24 fold enrichment (6-mer frequency, TF over GST control) | 1.23 fold enrichment (6-mer frequency, TF over GST control) | 1.37 fold enrichment (6-mer frequency, TF over GST control) | 1.43 fold enrichment (6-mer frequency, TF over GST control) | 1.29 fold enrichment (6-mer frequency, TF over GST control) | 1.21 fold enrichment (6-mer frequency, TF over GST control) | 1.36 fold enrichment (6-mer frequency, TF over GST control) |
| GTGACC | 1.29 fold enrichment (6-mer frequency, TF over GST control) | 1.27 fold enrichment (6-mer frequency, TF over GST control) | 1.18 fold enrichment (6-mer frequency, TF over GST control) | 1.24 fold enrichment (6-mer frequency, TF over GST control) | 1.25 fold enrichment (6-mer frequency, TF over GST control) | 1.36 fold enrichment (6-mer frequency, TF over GST control) | 1.32 fold enrichment (6-mer frequency, TF over GST control) | 1.24 fold enrichment (6-mer frequency, TF over GST control) | 1.03 fold enrichment (6-mer frequency, TF over GST control) |
| CACTCC | 1.27 fold enrichment (6-mer frequency, TF over GST control) | 1.41 fold enrichment (6-mer frequency, TF over GST control) | 1.32 fold enrichment (6-mer frequency, TF over GST control) | 1.29 fold enrichment (6-mer frequency, TF over GST control) | 1.34 fold enrichment (6-mer frequency, TF over GST control) | 1.17 fold enrichment (6-mer frequency, TF over GST control) | 1.23 fold enrichment (6-mer frequency, TF over GST control) | 1.33 fold enrichment (6-mer frequency, TF over GST control) | 1.27 fold enrichment (6-mer frequency, TF over GST control) |
| CCAACA | 1.06 fold enrichment (6-mer frequency, TF over GST control) | 1.11 fold enrichment (6-mer frequency, TF over GST control) | 1.09 fold enrichment (6-mer frequency, TF over GST control) | 1 fold enrichment (6-mer frequency, TF over GST control) | 1.04 fold enrichment (6-mer frequency, TF over GST control) | 1.12 fold enrichment (6-mer frequency, TF over GST control) | 1.01 fold enrichment (6-mer frequency, TF over GST control) | 1.01 fold enrichment (6-mer frequency, TF over GST control) | 1.03 fold enrichment (6-mer frequency, TF over GST control) |
| GAATAT | 1.08 fold enrichment (6-mer frequency, TF over GST control) | 1.08 fold enrichment (6-mer frequency, TF over GST control) | 1.11 fold enrichment (6-mer frequency, TF over GST control) | 1.04 fold enrichment (6-mer frequency, TF over GST control) | 1.12 fold enrichment (6-mer frequency, TF over GST control) | 1.04 fold enrichment (6-mer frequency, TF over GST control) | 1.08 fold enrichment (6-mer frequency, TF over GST control) | 1.01 fold enrichment (6-mer frequency, TF over GST control) | 1.12 fold enrichment (6-mer frequency, TF over GST control) |
| ATGTGG | 1.08 fold enrichment (6-mer frequency, TF over GST control) | 1.05 fold enrichment (6-mer frequency, TF over GST control) | 1.11 fold enrichment (6-mer frequency, TF over GST control) | 1.21 fold enrichment (6-mer frequency, TF over GST control) | 1.18 fold enrichment (6-mer frequency, TF over GST control) | 1.23 fold enrichment (6-mer frequency, TF over GST control) | 1.02 fold enrichment (6-mer frequency, TF over GST control) | 1.31 fold enrichment (6-mer frequency, TF over GST control) | 1.1 fold enrichment (6-mer frequency, TF over GST control) |
| ACCCCA | 1.05 fold enrichment (6-mer frequency, TF over GST control) | 1.12 fold enrichment (6-mer frequency, TF over GST control) | 1.15 fold enrichment (6-mer frequency, TF over GST control) | 1.08 fold enrichment (6-mer frequency, TF over GST control) | 1.11 fold enrichment (6-mer frequency, TF over GST control) | 1.11 fold enrichment (6-mer frequency, TF over GST control) | 1.08 fold enrichment (6-mer frequency, TF over GST control) | 1.05 fold enrichment (6-mer frequency, TF over GST control) | 1.02 fold enrichment (6-mer frequency, TF over GST control) |
| GCTACA | 1.16 fold enrichment (6-mer frequency, TF over GST control) | 1.07 fold enrichment (6-mer frequency, TF over GST control) | 1.22 fold enrichment (6-mer frequency, TF over GST control) | 1.13 fold enrichment (6-mer frequency, TF over GST control) | 1.17 fold enrichment (6-mer frequency, TF over GST control) | 1.21 fold enrichment (6-mer frequency, TF over GST control) | 1.2 fold enrichment (6-mer frequency, TF over GST control) | 1.24 fold enrichment (6-mer frequency, TF over GST control) | 1.19 fold enrichment (6-mer frequency, TF over GST control) |
